# In the library only some 9.2% were active in any assay of this set; here they are far more common.
# SMN2 splice up: qHTS Assay for Enhancers of SMN2 Splice Variant Expression; Potency, µM (doses to about 46.1 µM), inactives show at the top dose activity change, positive = activation, actives largely listed as activators; actives 2.8% (n = 210,000); HEK293 SMN2-luciferase splicing reporter, luminescence, 30-36 h; further: % of control where 0% means no effect; nearly all actives have a fitted effect of over 55% in size
#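 HEK293 cells carry an SMN2 […]–luciferase reporter in which exon 7 inclusion puts luciferase in frame. Cells were plated 10-12 h before compound addition, then incubated 30-36 h at 37C. ONE-Glo luminescence was read; sodium butyrate at 4.5 mM final served as control.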
# NPC1 prom act: qHTS Assay for NPC1 Promoter Activators | Huh7 NPC1 promoter luciferase reporter, 24 h | Potency, µM (titrated, usually from 9.22 µM), for inactives: at the top dose activation, most hits filed as activators | actives 2.4% (n = 320,000) | AID 485313, 2010; further: % of control where 0% means no effect; nearly all actives have a fitted effect of over 60% in size
#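 Cells: Huh7 expressing luciferase under the NPC1 promoter, 1500/well. Seeded 2 h, compound added, incubated 24 h at 37 °C. Luciferase reagent, 10 min ambient, then luminescence.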
# ELG1 DNA repair: qHTS screen for small molecules that inhibit ELG1-dependent DNA repair in human embryonic kidney (HEK293T) cells expressing luciferase-tagged ELG1; HEK293T ELG1-luciferase reporter, luminescence, 16 h; DNA damage induced by 5-fluorouridine; Potency, µM (series often up to 46.1 µM), inactives show at the highest dose activity change, negative = inhibition, actives largely listed as inhibitors; actives 2.3% (n = 330,000); AID 504467, 2011; further: on the % scale 0 is the no-effect control and ±100 the full control effect; nearly all actives have a fitted effect of over 55% in size
#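 Luminescence from the luciferase reporter, measured 30 min after ONE-Glo reagent at room temperature, was the read-out. Beforehand, 2,000 cells per well were exposed for 16 hr at 37 °C to 5-fluorouridine together with compound or vehicle.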
# FLuc modulator: qHTS profiling assay for firefly luciferase inhibitor/activator using purifed enzyme and Km concentrations of substrates (counterscreen for miR-21 project); actives 6.9% (n = 360,000); AID 588342, 2011; purified FLuc, Km substrates, luminescence inhibition; Luciferin 4-monooxygenase (Photinus pyralis), P08659; Potency, µM (highest dose often 57.5 µM), inactives show top-dose activity change, negative = inhibition, most hits filed as inhibitors;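 further: plate controls were vehicle for no effect and reference inhibitor for full effect; nearly all actives have a fitted effect of over 55% in size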
# Target sequence (P08659 whole entry, looked up): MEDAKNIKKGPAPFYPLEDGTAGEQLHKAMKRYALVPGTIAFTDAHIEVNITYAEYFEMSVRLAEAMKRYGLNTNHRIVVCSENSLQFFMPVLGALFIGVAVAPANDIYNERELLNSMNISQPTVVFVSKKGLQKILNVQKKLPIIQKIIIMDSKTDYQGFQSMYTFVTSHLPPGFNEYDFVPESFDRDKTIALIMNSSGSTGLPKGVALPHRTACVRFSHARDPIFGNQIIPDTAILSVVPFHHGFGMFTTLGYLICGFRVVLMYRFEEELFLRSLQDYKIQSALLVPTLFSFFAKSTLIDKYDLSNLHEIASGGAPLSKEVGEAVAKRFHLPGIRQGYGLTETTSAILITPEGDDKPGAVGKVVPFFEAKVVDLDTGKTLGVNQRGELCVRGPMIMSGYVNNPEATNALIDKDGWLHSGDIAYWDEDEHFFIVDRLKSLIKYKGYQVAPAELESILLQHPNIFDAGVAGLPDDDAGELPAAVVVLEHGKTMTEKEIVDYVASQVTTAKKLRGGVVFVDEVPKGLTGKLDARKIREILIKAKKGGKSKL
#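 Biochemical qHTS of compounds, final roughly 60 µM downward over six points, against 10 nM purified firefly luciferase using Km concentrations of substrates (10 uM D-luciferin, 10 uM ATP) in Tris acetate pH 7.5 buffer; luminescence output.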
# Rab9 prom act: qHTS Assay for Rab9 Promoter Activators. Huh7 Rab9 promoter-luciferase reporter, luminescence, 24 h. Potency, µM (series often up to 9.22 µM), for the others: at the top dose activation, negative = inhibition, hits mostly activators. actives 2.8% (n = 320,000). AID 485297, 2010; further: % of control where 0% means no effect; nearly all actives have a fitted effect of over 60% in size
#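 Cell-based reporter: Huh7 stable for Rab9 promoter-driven luciferase, plated in reduced-serum medium with 10% FBS at 1500 cells/well, compound-treated 24 h at 37 °C, luminescence read after 10 min reagent.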
# ELG1 genotoxic: qHTS screen for small molecules that induce genotoxicity in human embryonic kidney (HEK293T) cells expressing luciferase-tagged ELG1; Potency, µM (highest dose often 46 µM), inactives show top-dose activity change, positive = activation, hits mostly activators; AID 504466, 2011; HEK293T ELG1-luciferase reporter, luminescence, 16 h; actives 1.3% (n = 330,000); further: % of control where 0% means no effect; nearly all actives have a fitted effect of over 60% in size
#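 DMSO vehicle served as control against compound-treated ELG1-luciferase HEK293T cells; exposure lasted 16 hr at 37 °C and 5% CO2, followed by ONE-Glo luminescence detection after 30 min.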
# * hit, by the source's call; ? = inconclusive; nt = no result given; [ ] = remark or other dose. The call rests on the fitted dose curve; in most records, active means well fitted curve in the direction sought with a large enough effect; inconclusive means small, poorly fitted or top-dose-only effect, or another doubt; inactive means no such curve, though single readings can be large; an effect the other way counts as inactive or inconclusive. Potency means the concentration at half of the fitted maximal effect.
SMILES,SMN2 splice up,NPC1 prom act,ELG1 DNA repair,FLuc modulator,Rab9 prom act,ELG1 genotoxic
O=C(O)[C@H](C1NCCS1)N1C(=O)c2ccccc2C1=O (stereo not given in full),-11.5%[9.22 µM],nt,nt,nt,nt,nt
Cc1c(C(=O)Nc2ccccc2[N+](=O)[O-])csc1-c1ccccc1,nt,3.16µM*,?,1.2µM*,2.82µM*,4.61µM*
Brc1ccc(-c2nc(N/N=C/c3cccnc3)c3ccccc3n2)cc1,12.6µM*,2.82µM*,?,0.213µM*,2.51µM*,?
COCCn1c(C)cc(C(=O)CSc2nnc(C)s2)c1C,-58.0%,nt,nt,1.69µM*,nt,nt
CCN(CC)c1ccc(/C=C(/C#N)c2nc3ccc(C)cc3[nH]2)c(OC(C)C)c1,-1.2%,-2.0%,?,5.36µM*,-2.5%,-5.3%
Cc1ccc2c(c1)nnn2C1CCN(C(=O)NC23CC4CC(CC(C4)C2)C3)CC1,-2.9%,-3.2%,?,5.5%,-1.9%,-3.7%
CC1CCC(C(=O)NC(C(=O)NCc2cccnc2)C(C)C)CC1 (stereo not given),-8.3%,-1.8%,0.8%,9.2%,10.2%,1.3%
CC(=O)c1cnc2c(-c3ccc(Cl)cc3)cnn2c1C,12.6µM*,22.0%,?,?,?,?
O=C(NC(=S)Nc1cccnc1Cl)c1ccc(Cl)cc1,nt,?,?,16.9µM*,?,?
Cc1cccc2c1NC(=O)/C2=C\C(=O)c1cccs1,-32.9%,0.1%,20.2%,4.78µM*,0.2%,7.9%
COc1ccc(-c2cc(C(=O)Nc3ccccc3O)c3ccccc3n2)cc1OC,-40.9%,-5.9%,23.1µM*,?,-1.8%,-11.0%
CC(C)C(NC(=O)c1c(F)cccc1F)C(=O)NC1CC(C)(C)NC(C)(C)C1 (stereo not given),nt,2.1%,1.5%,-0.2%,1.2%,8.6%
CN(CCCNC(=O)CSc1cc(=O)n(C)c2ccc(Cl)cc12)Cc1ccccc1,-1.3%,-1.8%,?,-4.8%,-2.9%,29.9%
Cc1cc(C)c(S(=O)(=O)/N=C2\C=C(Nc3ccc(C(=O)O)cc3)C(=O)c3ccccc32)c(C)c1,nt,-28.3%,3.26µM*,?,-37.0%,-33.7%
CC(C)C(=O)Nc1ccc(-c2nc3cccnc3o2)cc1,4.47µM*,0.562µM*,?,2.69µM*,0.501µM*,?
CCCCn1c(C)cc2c(c1=O)[C@H]1O[C@](CCCC)(Cc3cc(OC)c(OC)cc31)O2,nt,-1.1%[1.84 µM],nt,1.5%[11.5 µM],3.6%[1.84 µM],nt
OCCC1CN(Cc2cccn2-c2cccnc2)CCN1C1CCCCC1 (stereo not given),nt,-2.3%,0.0%,-1.2%,-5.9%,-0.9%
COc1ccc(OCCC(=O)N2CCCCC2)cc1,17.8µM*,29.8%,?,?,28.6%,10.7%
COc1ccc(CNC(=O)c2c(C)nc3ccccn23)cc1,-66.2%,-1.4%,13µM*,1.5%,-1.8%,-7.0%
N#Cc1ccccc1COC(=O)c1ccc(Br)o1,nt,1.6%,-4.6%,?,-1.9%,-18.1%
COc1cccc(/C(C#N)=C/c2c(-c3ccc(Cl)cc3)nc3c(C)cccn23)c1,-8.0%,-2.4%,14.6µM*,5.5%,-5.6%,-17.3%
CCSc1nnc(NC(=O)Nc2cccc(C)c2)s1,nt,?,?,10.7µM*,?,-9.1%
CS(=O)(=O)N1CCN(c2ccccc2NC(=O)c2ccc(-c3ccc(Br)cc3)o2)CC1,-13.4%,1.0%,14.6µM*,-12.3%,3.0%,-11.7%
COC(=O)C(N)CS (stereo not given),-17.6%,nt,nt,nt,nt,nt
CCS(=O)(=O)Nc1cccc(C2=NN(S(=O)(=O)CC)C(c3cccs3)C2)c1 (stereo not given),nt,-4.3%,-8.3%,1.6%,-1.7%,1.4%
SMILES,SMN2 splice up,NPC1 prom act,ELG1 DNA repair,FLuc modulator,Rab9 prom act,ELG1 genotoxic
Cc1cccc(NC(=O)c2ccc(N3CCCCC3)c([N+](=O)[O-])c2)n1,6.31µM*,2.82µM*,?,4.78µM*,2µM*,?
Cc1ccccc1C(=O)NC1CCN(Cc2nnnn2CCc2ccccc2)CC1,-1.5%,0.7%,-3.4%,3.3%,1.5%,-2.2%
COc1ccc(C)cc1N(CC(=O)N/N=C/c1ccccc1C(=O)O)S(=O)(=O)c1ccccc1,4.0%,-2.6%,-18.9%,-18.0%,0.9%,0.2%
CC(=O)c1ccc(NC(=O)CSc2nc(N)c3cc4c(nc3n2)CCCC4)cc1,25.1µM*,?,-21.7%,1.35µM*,?,16.1%
CCC1CN(C(=O)Nc2cc(OC)cc(OC)c2)c2ccccc2S1 (stereo not given),nt,nt,nt,-11.0%,nt,nt
O=C(Nc1cccc2ccccc12)N1CCOCC1,-4.0%,0.8%,11.0%,-2.2%,0.8%,0.9%
Cc1ccc(-c2ccnc3c(Cl)c(C)nn23)cc1,nt,-3.1%,4.3%,?,-2.2%[1.84 µM],-1.8%
c1nc(Nc2ccc(N3CCOCC3)cc2)c2ccsc2n1,nt,3.16µM*,?,16.9µM*,?,15.7%
Cc1nc(Cl)sc1C(=O)Nc1ccc(Cl)cc1,-8.5%,-2.3%,?,15.1µM*,1.1%,2.9%
O=C(Nc1ccc(Cl)cn1)c1ccc2[nH]c(=O)c(=O)[nH]c2c1,nt,-4.0%,11.6%,-5.1%,2.8%,3.3%
Cc1ccc(OCC(=O)N/N=C\c2cccs2)c([N+](=O)[O-])c1,1.7%,13.8%,?,12µM*,19.3%,8.7%
Nc1nc2ccc(O)cc2s1,1.4%,-0.9%,-6.6%,-1.5%,3.3%,1.3%
COc1cc(C2Nc3ccc4ncccc4c3C3=C2C(=O)CC(C)(C)C3)cc(OC)c1O (stereo not given),28.2µM*,-1.0%,?,-1.9%,-11.1%,?
O=C(CCNC(=O)c1ccccc1Cl)Nc1ccc(S(=O)(=O)Nc2nccs2)cc1,nt,nt,15.6%,nt,nt,0.1%
CCOC(=O)N1CCN(C(=O)c2cn(C)c3ccc(S(=O)(=O)N4CCC(C)CC4)cc3c2=O)CC1,-3.3%,-4.6%,5.6%,0.8%,-8.9%,-0.1%
Cc1cc2c(cc3c(SCc4ccc(Cl)cc4)nnc(C)n32)o1,nt,nt,nt,-17.4%,nt,nt
Cn1c(N)c(C(=O)COC(=O)c2cc(-c3ccccc3)nc3ccccc23)c(=O)n(C)c1=O,-3.7%,nt,nt,nt,nt,nt
CC(C)Cc1nc2oc3c(Cl)ncnc3c2c2c1CCCC2,nt,-5.6%,5.6%,-2.5%,-5.4%,10.3%
COc1cccc(C2C=C(c3ccc(OC)cc3OC)Nc3nnnn32)c1 (stereo not given),-39.3%,-8.9%,18.4µM*,?,-17.8%,-15.0%
O=C(Nc1cccc2ccccc12)c1ccc(OC(=S)N2CCOCC2)cc1,23.8%,-0.1%,-2.2%,10.7µM*,1.8%,-5.2%
COc1ccc(C)cc1-n1nnnc1SCn1nnc2ccccc2c1=O,-44.1%,-0.1%,5.8µM*,-3.0%,-17.8%,-3.2%
O=C(Nc1ccccc1)N1CCN(c2nc(-c3ccccc3)ns2)CC1,nt,0.2%,23.1µM*,-12.6%,-5.4%,-6.4%
Cc1cc(NC(=O)c2ccc(Cl)cc2)c(C(C)C)cc1O,-6.5%,6.1%,-10.3%,?,4.7%,-2.6%

# Screening data: PubChem, National Center for Advancing Translational Sciences (NCATS)
